Common to all, as to experiment: yeast three-hybrid, YBZ-1, SC-Leu-His + 0.5 mM 3-AT, 4 days
Common to all, as to conditions: tags: N-Gal4 AD-HA kept; label: inside an RPR1-promoter hybrid RNA with tandem MS2 sites; ssRNA

In one assay the target is PUM1 PUF domain R8-SHR (Homo sapiens, UniProt Q14671 828-1176, N1122S;Y1123H;Q1126R). A digest of the protocol:
(§1)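 Pumilio-1 PUF domain libraries, randomized (NNK) at the three base-contacting residues of each repeat, were co-expressed with matching RNA elements from a centromeric plasmid in strain YBZ-1 (LexA–MS2 coat fusion, HIS3 reporter). Transformants were plated on SC-Leu (input) and SC-Leu-His + 0.5 mM 3-AT (selection) for four days, and repeat regions were PCR-amplified and Illumina-sequenced. The interaction score is the log2 change in variant frequency from input to selection, with pseudocount 1 where absent.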

The target in a further assay is PUM1 PUF domain R5-DCR (Homo sapiens, UniProt Q14671 828-1176, C1007D;R1008C;Q1011R). The gist of the method:
as §1

The target of a further assay is PUM1 PUF domain R5-KLE (Homo sapiens, UniProt Q14671 828-1176, C1007K;R1008L;Q1011E). A digest of the protocol:
as §1

The target in the next assay is PUM1 PUF domain R5-NSV (Homo sapiens, UniProt Q14671 828-1176, C1007N;R1008S;Q1011V). The gist of the method:
as §1

A further assay deals with PUM1 PUF domain R3-RAT (Homo sapiens, UniProt Q14671 828-1176, C935R;R936A;Q939T). The gist of the method: as §1
A further assay deals with PUM1 PUF domain R1-KTS (Homo sapiens, UniProt Q14671 828-1176, S863K;R864T;Q867S). The gist of the method: as §1
The next assay deals with T1, PUM1 PUF domain R6-CFF (Homo sapiens, UniProt Q14671 828-1176, N1043C;Y1044F;Q1047F).
T1 sequence: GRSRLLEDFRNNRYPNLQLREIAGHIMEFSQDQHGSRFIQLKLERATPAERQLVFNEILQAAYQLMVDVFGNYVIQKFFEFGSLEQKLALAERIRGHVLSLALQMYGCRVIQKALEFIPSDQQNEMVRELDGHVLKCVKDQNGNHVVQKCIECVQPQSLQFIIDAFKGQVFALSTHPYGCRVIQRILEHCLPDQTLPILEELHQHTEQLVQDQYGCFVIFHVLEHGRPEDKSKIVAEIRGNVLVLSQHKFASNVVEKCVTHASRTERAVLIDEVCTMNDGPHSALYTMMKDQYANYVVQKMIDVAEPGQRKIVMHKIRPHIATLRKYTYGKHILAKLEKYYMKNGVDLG
A digest of the protocol: as §1

A further assay deals with PUM1 PUF domain R2-NFP (Homo sapiens, UniProt Q14671 828-1176, Y900F;Q903P). A digest of the protocol: as §1
A further assay concerns the target PUM1 PUF domain R5-SRT (Homo sapiens, UniProt Q14671 828-1176, C1007S;Q1011T). A digest of the protocol:
as §1

Another assay concerns the target T2, PUM1 PUF domain R6-NYW (Homo sapiens, UniProt Q14671 828-1176, Q1047W).
T2 sequence: T1 sequence with C216N, F217Y, F220W
A digest of the protocol: as §1

Where a chain is given by its changes, count along the chain named.

Take “GGCUAGAACUAGUGGAUCCCCCGGCGCCCGGCGGCUCGAGCCCGGGUAAGCGUAAAUAGUCUGCAUGCCGCCGGGCGCCAUGCCUGCAGGUCGACUCUAGAAAACAUG”: in the assay with PUM1 PUF domain R8-SHR, the binding signal is 3.61 log2 enrichment (interaction score).

Regarding “GGCUAGAACUAGUGGAUCCCCCGGCGCCCGGCGGCUCGAGCCCGGGUAAGUGUCAAUAGUCUGCAUGCCGCCGGGCGCCAUGCCUGCAGGUCGACUCUAGAAAACAUG”, the values for the binding signal with PUM1 PUF domain R5-DCR and in the assay with PUM1 PUF domain R5-KLE were 2.94 log2 enrichment (interaction score) and 5.37 log2 enrichment (interaction score), respectively.

For “GGCUAGAACUAGUGGAUCCCCCGGCGCCCGGCGGCUCGAGCCCGGGUAAGUGUUAAUAGUCUGCAUGCCGCCGGGCGCCAUGCCUGCAGGUCGACUCUAGAAAACAUG”, the binding signal in the assay with PUM1 PUF domain R5-NSV is 2.21 log2 enrichment (interaction score); with PUM1 PUF domain R5-KLE, 2.51 log2 enrichment (interaction score).

Regarding “GGCUAGAACUAGUGGAUCCCCCGGCGCCCGGCGGCUCGAGCCCGGGUAAGUGUAAUUAGUCUGCAUGCCGCCGGGCGCCAUGCCUGCAGGUCGACUCUAGAAAACAUG”, in the assay with PUM1 PUF domain R3-RAT, the binding signal is 3.26 log2 enrichment (interaction score).

In the case of “GGCUAGAACUAGUGGAUCCCCCGGCGCCCGGCGGCUCGAGCCCGGGUAAGUGUGAAUAGUCUGCAUGCCGCCGGGCGCCAUGCCUGCAGGUCGACUCUAGAAAACAUG”, the binding signal with PUM1 PUF domain R5-NSV is 0.18 log2 enrichment (interaction score).

Turning to “GGCUAGAACUAGUGGAUCCCCCGGCGCCCGGCGGCUCGAGCCCGGGUAAGUGUAAAUCGUCUGCAUGCCGCCGGGCGCCAUGCCUGCAGGUCGACUCUAGAAAACAUG”, in the assay with PUM1 PUF domain R1-KTS, the binding signal is 4.91 log2 enrichment (interaction score).

As for “GGCUAGAACUAGUGGAUCCCCCGGCGCCCGGCGGCUCGAGCCCGGGUAAGUGUAAAUAGUCUGCAUGCCGCCGGGCGCCAUGCCUGCAGGUCGACUCUAGAAAACAUG”, the binding signal with PUM1 PUF domain R6-CFF is 4.85 log2 enrichment (interaction score); with PUM1 PUF domain R8-SHR, 4.08 log2 enrichment (interaction score); with PUM1 PUF domain R2-NFP it was 2.11 log2 enrichment (interaction score); in the assay with PUM1 PUF domain R5-SRT, 3.34 log2 enrichment (interaction score); with PUM1 PUF domain R6-NYW, 2.24 log2 enrichment (interaction score).

The values are drawn from PMC8384837, “Expanding the binding specificity for RNA recognition by a PUF domain”.
